Here are results for nine molecules from publication PMC5540273 (PLoS ONE, 2017).

Some test systems named below: ALK; ANKK1; AURKA; AURKB; AURKC.
What all share (settings): concentration: 1 μM, replicates: in singlicate; n = 1
Another experiment has as its system T1, AMPK-alpha1.
T1 construct: gene PRKAA1

For the next experiment, the system named is T2, AMPK-alpha2.
T2 construct: gene PRKAA2

For the next experiment, the system named is T3, ARK5.
T3 construct: gene NUAK1

The next experiment has as its system T4, ASK1.
T4 construct: gene MAP3K5

For a further experiment, the system named is T5, ASK2.
T5 construct: gene MAP3K6
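Also: KINOMEscan kinase panel screen.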

With `COc1cccc(C2=C(Nc3cccc(C(=O)O)c3)C(=O)NC2=O)c1` [SB-390770], the “%Inh” value is listed as 0% with ALK; 45% in the experiment on AMPK-alpha1; 16% with AMPK-alpha2; 70% in the experiment on ANKK1; 0% in the experiment on ARK5; 5% in the experiment with ASK1. The “%Inh” value is 4% in the experiment on ASK2, 21% with AURKA, 31% with AURKB and 14% in the experiment with AURKC.

Turning to `Cc1c(Cn2c(C)nn3c(=O)cc(N4CCO[C@H](C)C4)nc23)cccc1C(F)(F)F` [GSK2373690], the “%Inh” value in the experiment with ALK turned out to be 22%; in the experiment on AMPK-alpha1 it was 0%; with AMPK-alpha2, 27%; in the experiment with ANKK1, 0%; in the experiment on ARK5 it was 2%; in the experiment with ASK1, 11%. The “%Inh” value with ASK2 is reported as 15%; in the experiment with AURKA, 0%; in the experiment with AURKB, 27%; in the experiment with AURKC, 30%.

Turning to `Cc1nn2c(=O)cc(N3CCOCC3)nc2n1Cc1cccc(Cl)c1Cl` [GSK2342769], the “%Inh” value in the experiment on ALK is 29%; in the experiment with AMPK-alpha1, 0%; in the experiment on AMPK-alpha2, 2%; in the experiment on ANKK1, 0%; with ARK5 it was 20%; with ASK1, 5%. In addition, the “%Inh” value with ASK2 came out at 7%; with AURKA, 0%; in the experiment with AURKB, 3%; in the experiment with AURKC it was 0%.

As to `CCC(=O)c1c(-c2ccccc2)c2cc(Cl)ccc2c(=O)n1Cc1cc(S(C)(=O)=O)n(CC(N)=O)n1`, the “%Inh” value in the experiment with ALK, in the experiment with AMPK-alpha1, in the experiment on AMPK-alpha2, in the experiment on ANKK1, in the experiment with ARK5 and in the experiment on ASK1 was 0% each time. Besides, the “%Inh” value with ASK2, in the experiment on AURKA, in the experiment on AURKB and in the experiment with AURKC was 0% in each case.

In the case of `COc1cc2ncn(-c3cc(OCc4ccncc4Br)c(C(N)=O)s3)c2cc1OC` [GW854278], the “%Inh” value with ALK came out at 0%; in the experiment with AMPK-alpha1 it was 7%; in the experiment with AMPK-alpha2 it was 0%; in the experiment on ANKK1 it was 5%; with ARK5, 0%; in the experiment with ASK1 it was 6%. Besides, the “%Inh” value in the experiment with ASK2 came out at 6%; in the experiment on AURKA it was 0%; in the experiment on AURKB, 20%; with AURKC, 20%.

Take `O=C(NCCNc1ccnc(Nc2ccc(F)cc2)n1)Nc1ccc2c(c1)OCO2` [GSK1379882]: the “%Inh” value with ALK came out at 24%; in the experiment with AMPK-alpha1, 0%; in the experiment with AMPK-alpha2, 2%; in the experiment with ANKK1 it was 18%; in the experiment on ARK5, 11%; in the experiment with ASK1, 14%. In addition, the “%Inh” value was found to be 0% in the experiment on ASK2, 28% in the experiment on AURKA, 0% in the experiment with AURKB and 36% in the experiment on AURKC.

Turning to `Cc1cccc(-c2nc(Nc3ccc4c(cnn4C)c3)c3ccccc3n2)n1` [GW876731], the “%Inh” value with ALK was found to be 0%; with AMPK-alpha1 it was 0%; with AMPK-alpha2, 17%; in the experiment on ANKK1, 16%; with ARK5 it was 5%; in the experiment on ASK1, 0%. Besides, the “%Inh” value in the experiment with ASK2 was found to be 10%; in the experiment with AURKA, 24%; in the experiment with AURKB it was 6%; in the experiment with AURKC, 0%.

Consider `Cc1nnc(-c2ccc3ncn(-c4ccc(S(C)=O)cc4)c3c2)o1` (stereo not drawn), for which the “%Inh” value in the experiment with ALK turned out to be 6%; in the experiment with AMPK-alpha1, 0%; with AMPK-alpha2 it was 2%; in the experiment on ANKK1, 0%; with ARK5, 21%; with ASK1, 0%. In addition, the “%Inh” value turned out to be 0% in the experiment with ASK2, 21% in the experiment on AURKA, 10% with AURKB and 5% in the experiment with AURKC.

Turning to `Nc1nc(-c2ccccc2F)c(-c2ccnc3ccccc23)s1` [GW560459], the “%Inh” value in the experiment with ALK was 31%; with AMPK-alpha1 it was 0%; in the experiment with AMPK-alpha2, 1%; in the experiment with ANKK1, 16%; in the experiment on ARK5 it was 0%; with ASK1, 3%. The “%Inh” value worked out at 0% in the experiment with ASK2, 0% in the experiment on AURKA, 5% in the experiment with AURKB and 17% in the experiment on AURKC.
